Experimental data as given in PubChem BioAssay (NCATS).
Activity calls are given as the source filed them. The call rests on the fitted dose curve; in most records, active means well fitted curve in the direction sought with a large enough effect; inconclusive means small, poorly fitted or top-dose-only effect, or effect the other way, or another doubt; inactive means no such curve, though single readings can be large or run the other way.

Assay: qHTS for inhibitors of adenylyl cyclases using a fission yeast platform: a pilot screen against the NCATS LOPAC library (AID 1347410)
Conditions: S. pombe CHP2027, fbp1-GFP fluorescence, 18 h, yeast expressing mammalian AC9 and human GNAS; series mostly up to 57.5 µM
How it was run: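 Fission yeast qHTS: CHP2027 cells (AC9-GNAS-PDE4D2, fbp1-GFP), 5x10^6 cells/mL working density, EMM + His/Lys/Ura; LOPAC at up to 57 µM final; 18 h dark, 30C; GFP by laser cytometry. DPI positive control, DMSO vehicle.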

SMILES | outcome
Nc1nc(Cl)nc2c1ncn2[C@@H]1O[C@H](COP(=O)(O)OP(=O)(O)OP(=O)(O)O)[C@@H](O)[C@H]1O | inactive
CCCN(CC1CC1)c1nc(C)nc(Nc2c(Cl)cc(Cl)cc2Cl)c1Cl | inactive
Nc1nc(SCc2ccc([N+](=O)[O-])cc2)c2ncn([C@@H]3O[C@H](CO)[C@@H](O)[C@H]3O)c2n1 | inactive
CSc1nc(N)c2ncn([C@@H]3O[C@H](COP(=O)(O)OP(=O)(O)OP(=O)(O)O)[C@@H](O)[C@H]3O)c2n1 | inactive
Nc1ncnc2c1ncn2[C@@H]1O[C@H](COP(=O)(O)OP(=O)(O)OP(=O)(O)OP(=O)(O)OC[C@@H]2O[C@H](n3cnc4c(N)ncnc43)[C@@H](O)[C@H]2O)[C@@H](O)[C@H]1O | inactive
COc1ccc2c(c1)CCC1C2CC[C@@]2(C)C1CC[C@@H]2NCCCCCCN1C(=O)CCC1=O (stereo partly drawn) | inactive
O=C(O)c1cc(=O)c2c(Cl)cc(Cl)cc2[nH]1 | inactive
Oc1ccc(C2CNCc3sccc32)cc1O (stereo not drawn) | inactive
COc1cc(OC)c(/C=C2/C(=O)Nc3ccccc32)c(OC)c1 | inactive
NC(=O)C1=CN(C2OC(COP(=O)(O)OP(=O)(O)OC[C@H]3O[C@@H](n4cnc5c(N)ncnc54)[C@H](OP(=O)(O)O)[C@@H]3O)C(O)C2O)C=CC1 (stereo partly drawn) | inactive
CNC(=O)[C@H]1O[C@@H](n2cnc3c(NCc4ccc(N)cc4)ncnc32)[C@H](O)[C@@H]1O | inactive
O=C(O)c1cc([N+](=O)[O-])ccc1NCCCc1ccccc1 | inactive
CC(=O)SCC[N+](C)(C)C | inactive
